According to ChEMBL document CHEMBL1857833, “Screening and optimization of specific chemical series against human African Trypanosomiasis (HAT)”:
In all, about 4,400 compounds went through this assay and about 390 (8.9%) showed an effect of 50% or more. Many of the other results were omitted from the sample, so strong results are more common in it than they were.

The molecules below were run on Trypanosoma brucei (assay: DNDI: Inhibition of Human African Trypanosomiasis, SBRI 427, in vitro at 2 ug.mL-1).
Assay type: functional
`COC(=O)C1CCN(/C(=N\O)c2cccnc2Oc2ccccc2OC)CC1` was tested, and the “% inhibition” value was 15%. For `CCOc1ccccc1-c1nc(CNCCCn2ccnc2)co1`, the “% inhibition” value was 32%. With `CCOc1ccc(Oc2cc(/C(=N/O)NCc3ccc(OC)cc3)ccn2)cc1` the “% inhibition” value was -4%. In the case of `CCOc1ccccc1CN/C(=N\O)c1cccnc1OCc1cccc(F)c1`, the “% inhibition” value is reported as 72%. For `O/N=C(\NCc1c(F)cccc1F)c1cccnc1Oc1c(F)c(F)cc(F)c1F`, the “% inhibition” value was 2%. `COc1ccc(-c2nc(CN3CCN(c4cccc(C(F)(F)F)c4)CC3)co2)cc1` was tested, and the “% inhibition” value was -13%. With `COc1cccc(CN/C(=N\O)c2ccc(Oc3ccc4oc5ccccc5c4c3)nc2)c1` the “% inhibition” value was 16%. In the case of `O/N=C(\NC1CCCC1)c1ccnc(Oc2cccc(F)c2)c1`, the “% inhibition” value is reported as 82%. For `Clc1ccccc1-c1nc(CNC(c2ccccc2)c2ccccc2)co1`, the “% inhibition” value was 6%. `Cc1ccc(-c2nc(Cn3cc(C)nc3C)co2)cc1` was tested, and the “% inhibition” value was 18%. `COc1ccc(Oc2nc(C)ccc2/C(=N/O)NCc2cc(F)ccc2F)cc1` was tested, and the “% inhibition” value was 15%. In the case of `COc1ccc(CN/C(=N\O)c2ccc(C)nc2Oc2cccc3c2CCCC3)cc1`, the “% inhibition” value is reported as 1%. In the case of `CCC(CC)N/C(=N\O)c1ccc(Oc2ccc(Cl)cc2)nc1`, the “% inhibition” value is reported as 96%. In the case of `CCOc1cccc(-c2nc(Cn3cc(C)nc3CC)co2)c1`, the “% inhibition” value is reported as 7%. For `CCN(Cc1coc(-c2cccc(OC)c2)n1)c1cccc(C)c1`, the “% inhibition” value was -18%. In the case of `Cc1ccc(N(C)Cc2coc(-c3ccccc3Cl)n2)cc1`, the “% inhibition” value is reported as -9%. In the case of `CC(C)c1cccc(Oc2ccc(/C(=N/O)NCc3ccncc3)cn2)c1`, the “% inhibition” value is reported as 100%. `CCOc1ccccc1-c1nc(CNCCC2=CCCCC2)co1` was tested, and the “% inhibition” value was 53%. For `CN1CCCC1CCNCc1coc(-c2cccs2)n1` (stereo not drawn), the “% inhibition” value was -4%. In the case of `Cc1cccc(Oc2ccc(/C(=N/O)NCc3cccnc3)cn2)c1`, the “% inhibition” value is reported as 12%. In the case of `Cc1ccc(Oc2ncccc2/C(=N/O)NC2CCC(C)CC2)c2c1CCC2` (stereo not drawn), the “% inhibition” value is reported as 100%. For `COc1ccccc1CN/C(=N\O)c1ccc(C)nc1Oc1ccc(F)c(Cl)c1`, the “% inhibition” value was 11%. For `O/N=C(\NC1CCCCC1)c1ccc(Oc2c(F)c(F)cc(F)c2F)nc1`, the “% inhibition” value was 100%. For `O/N=C(\NCc1c(F)cccc1F)c1ccnc(Oc2ccc(Cl)cc2)c1`, the “% inhibition” value was 12%. `O/N=C(\NCC1CCCO1)c1cccnc1Oc1ccc(-n2cncn2)cc1` (stereo not drawn) was tested, and the “% inhibition” value was 24%. In the case of `O/N=C(\Nc1ccccc1)c1ccc(Oc2cccc3c2CCCC3)nc1`, the “% inhibition” value is reported as 22%. For `Fc1ccccc1-c1nc(CNCc2cccc3ccccc23)co1`, the “% inhibition” value was 24%. With `COCC(C)N/C(=N\O)c1cccnc1Oc1cccc(C(F)(F)F)c1` (stereo not drawn) the “% inhibition” value was 1%. In the case of `COCCCNCc1coc(-c2ccccc2)n1`, the “% inhibition” value is reported as 38%. For `Fc1ccc(-c2nc(CNCCN3CCCC3)co2)cc1`, the “% inhibition” value was 1%. For `CCOc1ccccc1-c1nc(CN(C)CC(C)C)co1`, the “% inhibition” value was 3%. For `COc1ccc(-c2nc(CNCC3CCCCC3)co2)cc1`, the “% inhibition” value was 10%. In the case of `O/N=C(\NCC1CCCO1)c1ccc(Oc2cc(Cl)ccc2Cl)nc1` (stereo not drawn), the “% inhibition” value is reported as 34%. `Cc1ccccc1-c1nc(CN2CCN(c3cccc(C(F)(F)F)c3)CC2)co1` was tested, and the “% inhibition” value was 14%. With `COc1cccc(-c2nc(CNCc3ccccc3C(F)(F)F)co2)c1` the “% inhibition” value was 20%. With `O/N=C(\NC1CCCCC1)c1ccc(Oc2ccc(Cl)cc2)nc1` the “% inhibition” value was 93%. With `CCCCN(CCCC)CCCNCc1coc(-c2ccc(F)cc2)n1` the “% inhibition” value was 1%. For `Cc1ccc(/C(=N/O)NCc2ccco2)c(Oc2ccc(F)cc2)n1`, the “% inhibition” value was 22%. `COc1ccc(CN/C(=N\O)c2cccnc2Oc2c(F)cccc2F)cc1` was tested, and the “% inhibition” value was -7%. With `CCOc1ccc(-c2nc(CN3CCN(C(=O)c4ccco4)CC3)co2)cc1` the “% inhibition” value was 0%. In the case of `O/N=C(\NCc1ccccc1)c1ccc(Oc2c(F)c(F)cc(F)c2F)nc1`, the “% inhibition” value is reported as 30%. For `Fc1ccc(-c2nc(CNCC(c3ccccc3)c3ccccc3)co2)cc1`, the “% inhibition” value was -33%. With `Clc1ccc(-c2nc(CNC3CCN(Cc4ccccc4)C3)co2)c(Cl)c1` (stereo not drawn) the “% inhibition” value was 18%. `COCCN(Cc1coc(-c2ccccc2C)n1)C(C)(C)C` was tested, and the “% inhibition” value was 2%. For `COc1cccc(CN/C(=N\O)c2cccnc2OCC2CCCCC2)c1`, the “% inhibition” value was 71%. In the case of `O/N=C(\NCc1ccccc1)c1cccnc1Oc1c(F)cccc1F`, the “% inhibition” value is reported as 3%. In the case of `Cc1cc(Oc2ccc(/C(=N/O)N3CCSCC3)cn2)cc(C(C)C)c1`, the “% inhibition” value is reported as 4%. `CCC(CC)N/C(=N\O)c1cccnc1Oc1ccc(C)c2c1CCC2` was tested, and the “% inhibition” value was 99%. With `CCC(CC)CNCc1coc(-c2cccc(F)c2)n1` the “% inhibition” value was 18%. In the case of `CCc1ccc(Oc2ccc(/C(=N/O)NC3CCCC3)cn2)cc1`, the “% inhibition” value is reported as 78%. In the case of `CCCN/C(=N\O)c1ccc(C)nc1Oc1ccc(SC)c(C)c1`, the “% inhibition” value is reported as 11%. For `Cc1ccc(Oc2nc(C)ccc2/C(=N/O)N(C)c2ccccc2)c(C)c1`, the “% inhibition” value was 41%. In the case of `CC1CCCCN1CCCNCc1coc(-c2ccc(Cl)cc2Cl)n1` (stereo not drawn), the “% inhibition” value is reported as 99%.
